From PubChem BioAssay come the findings set out here.

A short description of assay [1]: small molecules captured by biotinylated probe aFSTL3 – biochemical, small-molecule microarray, fluorescence 635/667, stem cell growth factor project, primary screen (AID 1064).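 Also: measures binding of the biotinylated anti-FSTL3 antibody to printed compounds.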 The note with it: higher = more signal.
The nature of assay [2]: binders from COS7 lysate, DM2A8 probe, primary screen, torsin A project, cell lysate, small-molecule microarray, fluorescence 635/667 (AID 1065). The note with it: higher = more signal, COS7 lysate expressing mutant human TOR1A.
A short description of assay [3]: small molecules captured by biotinylated probe aFGF2 – biochemical, small-molecule microarray, fluorescence 635/667, stem cell growth factor project, primary screen (AID 1067).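 Also: measures binding of biotinylated aFGF2 protein to printed compounds on slides; z-score merges feature fluorescence and signal-to-noise across triplicate slides.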 The note with it: higher = more signal.
The nature of assay [4]: small molecules captured by biotinylated probe aFGF10 – biochemical, small-molecule microarray, fluorescence 635/667, stem cell growth factor project, primary screen (AID 1071).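 Also: score merges 667 nm spot intensity and signal to noise from triplicate slides.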 The conditions noted are these: higher = more signal.
In assay [5] the target is Neurogenic locus notch homolog protein 2 (Homo sapiens) (UniProt Q04721). In words: small molecules binding Notch2 protein – biochemical, small-molecule microarray, 635 nm fluorescence, stem cell growth factors, primary screen (AID 1073). The conditions noted are these: higher = more signal.
Assay [6] addresses Pro-neuregulin-1, membrane-bound isoform (Homo sapiens) (UniProt Q02297). In words: small molecules binding neuregulin-1 protein – biochemical, small-molecule microarray, fluorescence 635/667, psychiatric disease protein project, primary screen (AID 1075).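 Also: score combines 667 nm spot fluorescence with signal to noise.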 The conditions noted are these: NRG1 binding, 635 nm fluorescence, higher = more signal.
In assay [7] the test system is Neuregulin-1 EGF-like domain. In words: small molecules binding NRG1 EGF domain – biochemical, small-molecule microarray, 635 nm fluorescence, primary screen (AID 1081).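 Also: binding of the protein to compounds printed on small-molecule microarray slides.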 The conditions noted are these: higher = more signal.
Assay [8] in a line: FRG1 expression reporter modulators in myotubes – cell-based, C2C12 myotubes, firefly/Renilla luciferase, luminescence, FRG1 inhibition for FSHD, primary screen (AID 1084). The conditions noted are these: FRG1 promoter luciferase, higher = more signal, called active from +8 up or from −8 down.
The nature of assay [9]: small molecules captured by biotinylated probe aFST – biochemical, small-molecule microarray, fluorescence 635/667, stem cell growth factor project, primary screen (AID 1086).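 Also: score merges 667 nm fluorescence with signal-to-noise of each printed compound spot.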 The note with it: higher = more signal.
A short description of assay [10]: binders of probe aHhip on microarray, primary screen, stem cell growth factor project, biochemical, small-molecule microarray, fluorescence 635/667 (AID 1087).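 Also: score merges spot fluorescence at 667nm with spot signal to noise ratio.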 The conditions noted are these: higher = more signal.

Activity calls are given as the source filed them.

Chain of Neurogenic locus notch homolog protein 2 (Homo sapiens) (Q04721 whole entry, looked up, canonical isoform): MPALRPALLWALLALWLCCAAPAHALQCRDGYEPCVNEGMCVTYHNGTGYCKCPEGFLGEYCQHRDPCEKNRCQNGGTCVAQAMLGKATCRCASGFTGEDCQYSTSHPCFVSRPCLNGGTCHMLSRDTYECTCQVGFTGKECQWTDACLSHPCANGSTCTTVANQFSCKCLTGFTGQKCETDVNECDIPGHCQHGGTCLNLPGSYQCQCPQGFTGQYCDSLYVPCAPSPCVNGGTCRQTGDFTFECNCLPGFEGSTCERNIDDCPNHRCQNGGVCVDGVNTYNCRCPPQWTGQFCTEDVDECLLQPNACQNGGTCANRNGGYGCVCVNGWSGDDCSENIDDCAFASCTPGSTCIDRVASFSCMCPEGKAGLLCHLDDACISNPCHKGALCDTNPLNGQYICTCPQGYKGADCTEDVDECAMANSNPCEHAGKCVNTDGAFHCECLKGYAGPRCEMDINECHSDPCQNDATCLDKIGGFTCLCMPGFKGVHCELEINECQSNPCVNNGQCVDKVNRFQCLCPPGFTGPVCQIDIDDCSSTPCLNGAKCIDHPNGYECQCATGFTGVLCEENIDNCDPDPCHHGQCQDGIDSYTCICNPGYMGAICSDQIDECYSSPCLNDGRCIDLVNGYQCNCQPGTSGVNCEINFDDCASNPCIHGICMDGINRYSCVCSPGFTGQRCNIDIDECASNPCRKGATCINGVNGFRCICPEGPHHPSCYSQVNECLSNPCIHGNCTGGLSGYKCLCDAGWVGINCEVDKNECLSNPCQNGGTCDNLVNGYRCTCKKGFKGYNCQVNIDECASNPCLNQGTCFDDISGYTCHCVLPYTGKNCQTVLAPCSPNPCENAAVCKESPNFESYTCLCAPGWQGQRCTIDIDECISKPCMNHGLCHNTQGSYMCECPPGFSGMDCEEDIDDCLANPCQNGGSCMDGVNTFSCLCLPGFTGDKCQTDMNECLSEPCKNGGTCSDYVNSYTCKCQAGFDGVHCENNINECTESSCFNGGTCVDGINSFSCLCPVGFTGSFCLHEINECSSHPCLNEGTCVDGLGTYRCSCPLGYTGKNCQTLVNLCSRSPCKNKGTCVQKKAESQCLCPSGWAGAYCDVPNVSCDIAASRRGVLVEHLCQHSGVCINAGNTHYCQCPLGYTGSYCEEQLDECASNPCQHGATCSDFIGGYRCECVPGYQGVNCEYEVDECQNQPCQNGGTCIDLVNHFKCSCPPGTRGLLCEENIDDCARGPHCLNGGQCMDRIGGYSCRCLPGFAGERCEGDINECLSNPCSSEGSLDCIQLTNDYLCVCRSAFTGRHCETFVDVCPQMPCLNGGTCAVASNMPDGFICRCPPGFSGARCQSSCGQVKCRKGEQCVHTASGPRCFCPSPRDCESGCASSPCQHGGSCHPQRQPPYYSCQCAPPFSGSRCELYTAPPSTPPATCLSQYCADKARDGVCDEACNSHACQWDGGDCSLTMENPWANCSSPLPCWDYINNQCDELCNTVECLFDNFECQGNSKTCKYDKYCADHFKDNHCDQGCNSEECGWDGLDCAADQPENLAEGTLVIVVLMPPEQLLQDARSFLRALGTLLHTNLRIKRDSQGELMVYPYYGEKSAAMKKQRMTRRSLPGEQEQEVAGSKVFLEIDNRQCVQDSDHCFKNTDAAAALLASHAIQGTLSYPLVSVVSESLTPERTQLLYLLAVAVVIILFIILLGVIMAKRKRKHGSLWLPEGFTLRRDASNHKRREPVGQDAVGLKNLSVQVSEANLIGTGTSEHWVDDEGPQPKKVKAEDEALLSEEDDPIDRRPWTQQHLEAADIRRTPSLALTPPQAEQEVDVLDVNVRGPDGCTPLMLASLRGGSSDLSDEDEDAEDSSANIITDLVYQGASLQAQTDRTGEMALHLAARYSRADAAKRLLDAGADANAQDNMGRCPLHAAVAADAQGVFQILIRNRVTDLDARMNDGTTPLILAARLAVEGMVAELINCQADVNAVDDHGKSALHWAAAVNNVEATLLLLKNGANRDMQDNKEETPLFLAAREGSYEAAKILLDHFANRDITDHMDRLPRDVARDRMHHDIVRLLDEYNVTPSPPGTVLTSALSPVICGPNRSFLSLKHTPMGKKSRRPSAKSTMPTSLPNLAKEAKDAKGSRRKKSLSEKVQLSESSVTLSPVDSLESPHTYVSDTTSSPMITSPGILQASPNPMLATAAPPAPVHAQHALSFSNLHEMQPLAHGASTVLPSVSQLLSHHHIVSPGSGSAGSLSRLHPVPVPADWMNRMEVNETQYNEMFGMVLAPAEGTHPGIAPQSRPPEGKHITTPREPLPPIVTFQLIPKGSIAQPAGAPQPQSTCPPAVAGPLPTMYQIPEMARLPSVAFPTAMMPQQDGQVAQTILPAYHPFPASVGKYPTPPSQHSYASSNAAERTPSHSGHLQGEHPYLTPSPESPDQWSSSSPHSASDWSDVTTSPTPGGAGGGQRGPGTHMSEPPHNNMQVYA
Chain of Pro-neuregulin-1, membrane-bound isoform (Homo sapiens) (Q02297 whole entry, looked up, the tested form may be a part, canonical isoform): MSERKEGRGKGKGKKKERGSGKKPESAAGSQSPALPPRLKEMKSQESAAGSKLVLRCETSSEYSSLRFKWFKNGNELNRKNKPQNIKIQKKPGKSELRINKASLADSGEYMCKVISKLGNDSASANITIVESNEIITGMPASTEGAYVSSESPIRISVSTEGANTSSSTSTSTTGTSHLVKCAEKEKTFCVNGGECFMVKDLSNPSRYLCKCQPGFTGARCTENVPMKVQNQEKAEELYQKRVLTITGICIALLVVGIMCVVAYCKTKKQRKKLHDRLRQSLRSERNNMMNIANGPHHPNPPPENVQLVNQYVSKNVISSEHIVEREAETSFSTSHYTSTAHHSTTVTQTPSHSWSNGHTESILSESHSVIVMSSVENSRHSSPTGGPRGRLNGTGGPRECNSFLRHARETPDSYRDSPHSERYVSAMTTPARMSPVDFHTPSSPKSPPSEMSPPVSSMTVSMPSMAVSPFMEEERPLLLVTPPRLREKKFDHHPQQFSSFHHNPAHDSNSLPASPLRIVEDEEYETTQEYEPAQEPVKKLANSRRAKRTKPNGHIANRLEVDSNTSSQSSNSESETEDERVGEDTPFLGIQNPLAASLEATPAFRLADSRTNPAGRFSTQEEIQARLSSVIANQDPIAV

With `O=C(c1ccccc1)N1C(=O)[C@]2(Cc3ccccc31)N=C(c1ccc(OCCCO)cc1)O[C@@H]2c1ccccc1`, the composite z-score in assay [1] is -0.203; in assay [2] it was -0.0033; in assay [3], -0.061; in [4], 0.821; in assay [5], 0.562; in [6] it was 1.61. In addition, the figures for the composite z-score in assay [7], in assay [9] and in assay [10] were 1.3, 0.313 and 0.252, respectively. Also, the z-score in assay [8] was -1.76 (inactive).

Consider `C[N+](C)(C)CCCC[C@@H]1NC(=O)[C@@H]2C[C@H](C(=O)NCCCCCCN)[C@H](c3cccc(OCCO)c3)N2C1=O`, for which the composite z-score worked out at 2.69 in assay [1]; 2.09 in [2]; 0.239 in [3]; 0.494 in assay [4]; 0.731 in [5]; 2.31 in [6]. For the same compound, the composite z-score in [7] was 1.38; in assay [9], 2.1; in [10], 1.05. The z-score in assay [8] is -0.155 (inactive).

Take `CC(C)C(CO)N1C(=O)[C@@H]2C3C(=O)OCCC/C=C\[C@H]3OC23C=CCN(Cn2nnc4ccccc42)C(=O)[C@@H]13` (stereo not given in full): the composite z-score in assay [1] was 0.314; in [2], -0.665; in assay [3], -0.148; in assay [4] it was -0.323; in assay [5], -0.72; in assay [6] it was 1.88. For the same compound, the composite z-score in assay [7] is 0.476; in assay [9] it was 0.013; in assay [10], -0.306. The z-score in [8] is 0.0182 (inactive).

`COC(=O)[C@@]1(Cc2ccc(OC)cc2)[C@H]2c3cc(C(=O)N4CCCC4)n(CCc4c[nH]c5ccc(O)cc45)c3C[C@H]2CN1C(=O)c1ccccc1`: the composite z-score in assay [1] is 0.77; in assay [2], 0.0885; in assay [3], 0.155; in assay [4] it was 0.897; in [5] it was 1.7; in assay [6], 1.44. Moreover, the composite z-score in assay [7] is 1.37; in [9] it was 1.46; in assay [10] it was -0.374. Also, the z-score in [8] was 0.829 (inactive).

`CCOC(=O)C=Cc1cccc(C)c1O`: the composite z-score was -0.071 in [1]; -0.232 in [2]; -0.0348 in [3]; -0.0154 in assay [4]; 0.177 in assay [5]; 0.306 in [6]. Also, the composite z-score in assay [7] is -0.155; in [9], -0.488; in assay [10] it was -0.236. Further, the z-score in assay [8] is 1.5 (inactive).

`CC(CO)N1C(=O)[C@@H]2[C@H]3C(=O)OCC=C[C@H]3OC23C=CCN(Cn2nnc4ccccc42)C(=O)[C@@H]13` (stereo not given in full): the composite z-score was 0.12 in assay [1]; -0.699 in assay [2]; -0.207 in [3]; -0.729 in assay [4]; -1 in assay [5]; 1.88 in assay [6]. Besides, the composite z-score in assay [7] was 0.694; in assay [9], -0.391; in assay [10] it was -0.0994. Also, the z-score in assay [8] was 0.246 (inactive).

Turning to `CCOC(=O)C1=C[C@@H](c2ccccc2)N(S(=O)(=O)c2ccc(C)cc2)[C@H]1c1ccc(OC)cc1`, the composite z-score stood at 0.0896 in [1]; 0.733 in assay [2]; 0.479 in assay [3]; 0.848 in assay [4]; 1.61 in assay [5]; 1.02 in [6]. The composite z-score stood at 1 in assay [7], 1.14 in assay [9] and 0.554 in assay [10]. Also, in assay [8], the z-score was -2.76 (inactive).

`COc1ccc([Si](C)(C)[C@@H]2[C@@H](CCO)O[C@]3(C(=O)N(Cc4ccccc4)c4ccc(N5CCOC5=O)cc43)[C@H]2C)cc1`: the composite z-score in [1] was -0.142; in [2], 0.682; in [3] it was -0.0346; in assay [4], 0.65; in [5], 0.545; in assay [6], 0.69. Also, the figures for the composite z-score in [7], in [9] and in assay [10] were 0.951, 0.152 and -0.226, respectively. The z-score in assay [8] is -4.48 (inactive).

`C=C(COC)C(=O)CC[C@@H](OC(C)=O)c1cccc(OCCO)c1`: the composite z-score in [1] was -0.0369; in assay [2] it was -0.489; in [3] it was -0.085; in assay [4], 0.243; in [5], -0.0381; in assay [6], -0.372. Also, the composite z-score was 0.691 in assay [7], -0.204 in [9] and -0.249 in assay [10]. In addition, the z-score in [8] is -0.721 (inactive).

For `O=C(O)[C@@H]1C[C@@H]2C(=O)N3CCC[C@H]3C(=O)N2[C@@H]1c1ccc(O)cc1`, the composite z-score in assay [1] is 1.18; in [2] it was 0.607; in assay [3], -0.0058; in assay [4], 0.0314; in [5] it was 0.0995; in [6], 0.956. Besides, the values for the composite z-score in assay [7], in assay [9] and in assay [10] were 1, 0.387 and 0.35, respectively. Also, the z-score in assay [8] was 7.28 (inactive).

On to `C=C(/C(=C/C[C@H](OC(C)=O)c1ccc(CO)o1)c1cnc2ccccc2c1)C(C)C`, for which the composite z-score is -0.519 in assay [1]; 1.01 in assay [2]; 0.0122 in assay [3]; 1.01 in [4]; 1.5 in [5]; 1.68 in [6]. Also, the composite z-score in assay [7] was 1.04; in assay [9] it was 0.846; in assay [10] it was -0.0296. Besides, in [8], the z-score was 0.938 (inactive).

For the compound `CCCCCC1=C2CNC(C)(C(=O)OC)C=C2C(C)C1=O` (stereo not given), the composite z-score in assay [1] is 0.59; in assay [2], -0.414; in [3], -0.0676; in assay [4], 0.0477; in assay [5] it was 0.363; in assay [6], 1.07. In addition, the composite z-score in assay [7] was 0.972; in assay [9], 0.0861; in [10] it was 0.376. Moreover, the z-score in assay [8] is 1.78 (inactive).

For `COC(=O)[C@@]1(Cc2ccc(F)cc2)[C@H]2c3cc(C(=O)N4CCCC4)n(Cc4ccc(C)c(F)c4F)c3C[C@H]2CN1C(=O)c1ccccc1`, the composite z-score in [1] was 0.573; in assay [2], -0.0621; in assay [3], -0.0887; in assay [4] it was -0.227; in assay [5], 1.11; in assay [6], 1.29. The composite z-score in assay [7] was 1.35; in assay [9], 0.409; in [10], -0.0618. Further, in [8], the z-score was 2.59 (inactive).

Turning to `CCOC(=O)C[C@H]1[C@H](OC(=O)c2cc3ccccc3oc2=O)[C@@H](NC(=O)c2ccccc2)c2cc(OCCCO)ccc2N1C(=O)c1ccccc1`, the composite z-score is -0.319 in assay [1]; 0.524 in assay [2]; -0.105 in assay [3]; 0.462 in assay [4]; 1.17 in assay [5]; 0.0287 in [6]. The composite z-score in assay [7] is 0.819; in assay [9] it was 0.349; in [10] it was -0.199. For the same compound, the z-score in assay [8] is 1.57 (inactive).

Regarding `COCCCNC(=O)[C@@]1(Sc2ccc(C)cc2)CC(=O)N(C2Cc3ccccc3C2)[C@@H]1c1ccc(CO)cc1`, the composite z-score is 0.667 in [1]; -1.94 in assay [2]; -0.16 in assay [3]; -0.459 in assay [4]; -1.12 in assay [5]; 1.47 in assay [6]. Besides, the composite z-score in assay [7] was 1.32; in assay [9], -0.213; in [10] it was -0.164. The z-score in [8] is -1.11 (inactive).

Regarding `CC(=O)NCCCC[C@@H]1NC(=O)[C@@H]2C[C@H](C(=O)NCCCCCN)[C@H](c3cccc(OCCO)c3)N2C1=O`, the composite z-score is -0.0173 in assay [1]; 1.92 in assay [2]; 0.0322 in [3]; 0.742 in assay [4]; 0.542 in assay [5]; 1.7 in assay [6]. In addition, the composite z-score was 1.01 in assay [7], 0.268 in assay [9] and -0.245 in [10]. For the same compound, the z-score in [8] was 0.301 (inactive).

`CCOC(=O)C[C@H]1[C@H](OC(=O)c2ccc(-c3ccccc3)cc2)[C@@H](NC(=O)CC(C)C)c2cc(OCCCO)ccc2N1C(=O)c1ccc2ccccc2n1`: the composite z-score was -0.459 in assay [1]; 0.176 in [2]; -0.149 in assay [3]; 0.205 in assay [4]; 0.458 in [5]; 0.491 in assay [6]. Further, the composite z-score was determined as 0.76 in assay [7], 0.185 in assay [9] and 0.1 in assay [10]. Also, in assay [8], the z-score was 0.375 (inactive).

As for `CN(C)C(=O)[C@]1(Cc2ccccc2CN=[N+]=[N-])N=C(c2ccc(OCCCO)cc2)O[C@@H]1c1ccccc1`, the composite z-score in [1] was 0.168; in [2], -0.242; in assay [3] it was 0.0577; in [4] it was 0.863; in assay [5], 0.666; in assay [6] it was 1.62. The composite z-score in [7] was 0.96; in assay [9], 0.694; in assay [10], -0.0618. In addition, the z-score in [8] was -3.49 (inactive).
